Many of the other results were omitted from the sample, so hits are more common in it than they were.
Giardia FBPA inh = Giardia lamblia aldolase inhibition. A8B2U2. purified Giardia FBPA. Potency, µM (titrated, usually from 59.6 µM), actives largely listed as inhibitors. actives 0.71% (n = 290,000). AID 2451; also: nearly all actives have a fitted effect of over 55% in size
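Giardia FBPA (40 nM reagent) was preincubated 10 min at RT with compound (up to 57.5 uM final), then substrate plus GAPDH/TPI/NAD/arsenate coupling system with diaphorase/resazurin was added; resorufin fluorescence (525/598 nm) was read after 20 min.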
LmPK inh = LmPK (Leishmania mexicana) enzyme inhibition; AID 1721; actives 0.37% (n = 290,000); Q27686; purified LmPK, Kinase-Glo ATP luminescence, 1 h; Potency, µM (highest dose often 57.5 µM), actives largely listed as inhibitors
Target sequence (Q27686 whole entry, looked up): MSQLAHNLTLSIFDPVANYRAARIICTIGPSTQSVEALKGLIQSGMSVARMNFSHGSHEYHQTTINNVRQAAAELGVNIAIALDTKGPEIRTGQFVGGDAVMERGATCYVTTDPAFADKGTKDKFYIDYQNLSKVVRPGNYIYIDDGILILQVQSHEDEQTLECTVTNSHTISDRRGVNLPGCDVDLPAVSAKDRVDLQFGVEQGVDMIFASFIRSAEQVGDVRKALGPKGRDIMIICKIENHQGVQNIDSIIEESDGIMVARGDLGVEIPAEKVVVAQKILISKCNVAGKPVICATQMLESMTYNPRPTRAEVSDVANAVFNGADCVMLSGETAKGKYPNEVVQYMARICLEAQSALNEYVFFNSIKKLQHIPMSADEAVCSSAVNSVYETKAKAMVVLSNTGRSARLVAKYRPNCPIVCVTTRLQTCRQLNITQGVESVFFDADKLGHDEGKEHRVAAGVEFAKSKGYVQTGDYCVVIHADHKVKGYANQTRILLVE
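In 50 mM imidazole pH 7.2 with 7 mM MgCl2, LmPK (0.1 nM) turned over PEP (0.5 mM) and ADP (0.1 mM) for 1 h at room temperature. Luciferase read-out of ATP.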
Sm TGR block = inhibitors of Schistosoma mansoni thioredoxin glutathione reductase. actives 3% (n = 360,000). Q962Y6. Potency, µM (highest dose often 114 µM), actives largely listed as inhibitors. purified TGR, DTNB reduction, TNB absorbance 405 nm; also: nearly all actives have a fitted effect of over 60% in size
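First, TGR (20 nM dispensed) and NADPH were mixed with compound. Second, a 15 min room-temperature incubation followed. Third, further NADPH and then DTNB were added to start the reaction. Finally, TNB absorbance was monitored kinetically.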
TbPYK inhibitor = blocks Trypanosoma brucei pyruvate kinase. Q57TT1. TbPYK enzyme, Kinase-Glo Plus ATP luminescence, 45 min. Potency, µM (series often up to 76.8 µM), usual class: inhibitors. actives 0.12% (n = 410,000); also: nearly all actives have a fitted effect of over 50% in size
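Activity of T. brucei pyruvate kinase was followed by Kinase-Glo Plus luminescence after the enzyme reacted 45 min at room temperature with 130 uM ADP (final) and substrate. Test compounds were added before ADP at multiple concentrations.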
CHX counter = affects cycloheximide protein synthesis inhibition readout, counter-screen; AID 2314; cell reporter, cycloheximide protein synthesis inhibition counterscreen; max response, %; actives 12% (n = 300,000); in the data active = max response mostly above about 13%, no sharp cut-off; inactive = mostly below about 14%; also: read at 38.3 µM for the half of the compounds with a filed dose
Shiga inhibitor = inhibitors of Shiga toxin in Vero cells. Vero cells, Shiga toxin protein synthesis inhibition reporter. inhibition, % at 38.7 µM. actives 9.2% (n = 290,000). AID 2315; in the data active = inhibition mostly above about 28%, no sharp cut-off; inactive = mostly below about 43%
Each line names hits and unclear results; the compound was inactive in the other large screens. Unless noted, calls follow the shape of the dose curve; as a rule, active = well fitted curve in the direction sought with a large enough effect; inconclusive = small, poorly fitted or top-dose-only effect, or another doubt; inactive = no such curve, though single readings can be large; an effect the other way counts as inactive or inconclusive.

CCn1c(SCC(N)=O)nnc1C(C)C	none
COc1cc([C@@H]2CC(=O)c3c(O)cc(O)cc3O2)ccc1O	none (no result: LmPK inh, Sm TGR block, TbPYK inhibitor)
Cc1ccccc1N(CC(=O)N/N=C/c1ccc(N(C)C)cc1)C(=O)c1ccccc1	CHX counter 34
Cc1cc(C)cc(NC(=O)c2sc3nc(C)cc(C)c3c2N)c1	CHX counter 25, Shiga inhibitor 118
Cn1nnc2cc(C(=O)NCc3ccco3)ccc21	Sm TGR block 40µM
O=C(/C=C/c1ccc(O)cc1)c1ccccc1	LmPK inh 12.6µM, TbPYK inhibitor inconclusive, CHX counter 38.9, Shiga inhibitor 75.3
COc1ccc(/C=N/NC(=O)CN2CCCC2)cc1	Sm TGR block inconclusive
CS(=O)(=O)N1N=C(c2cccs2)CC1c1ccccc1 (configuration not stated)	CHX counter 12.9
CCCC(=O)N1N=C(c2ccccc2)CC1c1cn(C)c2ccccc12 (configuration not stated)	CHX counter 27
COc1ccc(-n2ccnc(NCCc3ccc(S(N)(=O)=O)cc3)c2=O)cc1	none (no result: Giardia FBPA inh, LmPK inh, CHX counter, Shiga inhibitor)
Cc1ccc2nc(-c3cccs3)c(Nc3ccc4c(c3)OCCO4)n2c1	none (no result: Giardia FBPA inh, LmPK inh, CHX counter, Shiga inhibitor)
Cc1cc(C(=O)CSc2ccc(F)cc2)cc(C)c1O	CHX counter 35, Shiga inhibitor 61
Oc1c(Br)cc(Br)cc1C=Nc1ccc2c(c1)OCCO2	CHX counter 32, Shiga inhibitor 50
Cc1ccc([N+](=O)[O-])cc1NC(=O)c1ccc2c(c1)OCO2	none (no result: Sm TGR block)
Cc1ccc(-n2nnnc2-c2ccccc2Br)cc1	none (no result: Giardia FBPA inh, LmPK inh, Sm TGR block, CHX counter, Shiga inhibitor)
NC(N)=Nc1nc2cc([N+](=O)[O-])ccc2o1	CHX counter 15
O=S(=O)(Nc1cc(Br)cc2cccnc12)c1ccccc1	none (no result: Giardia FBPA inh, LmPK inh, Sm TGR block, TbPYK inhibitor)
CCn1c(SCC(=O)NC2CC2)nnc1-c1ccc(F)cc1	none (no result: Giardia FBPA inh)
COc1cc(C(=O)Nc2ccc3c(c2)Cc2cc(NC(=O)c4cc(OC)c(OC)c(OC)c4)ccc2-3)cc(OC)c1OC	none
COc1ccccc1NC(=O)Nc1nnc(C(C)c2ccccc2)s1 (configuration not stated)	none
Cc1cc(NC(=O)c2ccco2)ccc1-n1cnnn1	CHX counter 45.5, Shiga inhibitor 112.6 (no result: Giardia FBPA inh)
COc1ccccc1C(=O)NC1CCCCCCC1	CHX counter 20, Shiga inhibitor 102
Cc1ccc(NC(=O)c2cc(S(=O)(=O)N3CCCC(C)C3)cn2C)c(Br)c1 (configuration not stated)	none (no result: Giardia FBPA inh, LmPK inh, CHX counter, Shiga inhibitor)
CCOc1ccc(NC(=O)c2c(C)oc3nc(C)nc(N4CCOCC4)c23)cc1	none (no result: Giardia FBPA inh, LmPK inh, CHX counter, Shiga inhibitor)
O=C(Nc1ccc(OC(F)(F)F)cc1)c1[nH]ncc1[N+](=O)[O-]	CHX counter 43, Shiga inhibitor 78
CCOC(=O)N1CCN(Cc2nc3cc(NC(=O)C(C)C)ccc3n2CC)CC1	none
CCCN(CCC)CCCNC(=S)Nc1ccc2nc(N3CCCC3)cc(C)c2c1	Giardia FBPA inh inconclusive, Sm TGR block 45µM
CC(=O)N(O)[C@@H]1c2cc(C#N)ccc2OC(C)(C)[C@H]1O	none (no result: LmPK inh, Sm TGR block, TbPYK inhibitor, CHX counter, Shiga inhibitor)
CCN(CC)c1ccc(NC(=O)c2cnn(CC)c2)cc1	CHX counter 44, Shiga inhibitor 100 (no result: Giardia FBPA inh)
CCOc1ccc(NC(=O)CC(=O)Nc2ccc(OCC)cc2)cc1	Shiga inhibitor 67
Cc1cc(C)cc(N2CCn3c2nc2c3c(=O)n(Cc3c(F)cccc3Cl)c(=O)n2C)c1	none (no result: Giardia FBPA inh, LmPK inh, CHX counter, Shiga inhibitor)
Cc1cc(S(=O)(=O)C(CNC(=O)COc2ccc(Cl)cc2)c2cccs2)ccc1F (configuration not stated)	none (no result: Giardia FBPA inh, LmPK inh, CHX counter, Shiga inhibitor)
Cc1cccc(Nc2nn3c(=O)c4ccccc4nc3s2)c1	Shiga inhibitor 55.4
CCOc1ccc(CCNC(=O)c2c(C)oc3ncnc(N4CCOCC4)c23)cc1	none (no result: Giardia FBPA inh, LmPK inh, CHX counter, Shiga inhibitor)
COc1ccc(-n2nnnc2S(=O)(=O)CC(=O)N2CCCCC2)cc1	Sm TGR block 10µM
Cc1ccc(C)c(NC(=O)CCCN2C(=O)C(c3ccccc3)Oc3cccnc32)c1 (configuration not stated)	none (no result: Giardia FBPA inh, LmPK inh, CHX counter, Shiga inhibitor)
CC(=O)c1ccc(NS(=O)(=O)c2ccc(N)cc2)cc1	CHX counter 28, Shiga inhibitor 50 (no result: Sm TGR block)
Cc1cc(C)cc(NC(=S)N2CCCC2)c1	none (no result: Giardia FBPA inh)
Cc1ccc(C)n1-c1nnc(N2CCCC(C(=O)NCc3ccc(F)cc3)C2)s1 (configuration not stated)	Sm TGR block inconclusive (no result: Giardia FBPA inh, LmPK inh, CHX counter, Shiga inhibitor)
CCC(=O)NCCc1nc2cc(NC(=O)c3ccco3)ccc2n1C	CHX counter 15.5, Shiga inhibitor 44.0

Source: PubChem
